Source: PubChem BioAssay AID1159580 (chemical genetic matrix, 2015)
“And” between values parts separate entries of the source, which are not always exact repeats. Equal values may be shown once. Hit rate of the full screen: of about 5,500 compounds, about 2,000 (36%) were called active. Another 18% or so got no clear call; they are omitted. Rule as the data show it: active = normalized growth mostly below about 0.91 (no sharp cut-off); inconclusive = no clear call, values can overlap the other calls; inactive = mostly above about 0.92. This is one part of the list.

Assay: chemical genetic growth profiling, strain panel (AID 1159580);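 also: tested at 20 µM; growth read once vehicle control cultures reached saturation at 30 °C; 1 = growth at the plate median or of vehicle wells; lower values mean less growth of the strain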
Conditions: S. cerevisiae deletion strains, growth OD

Measured: normalized growth

CC(=O)O[C@@H]1C2CC[C@@H]3C1(C[C@@H](O)[C@@]1(O)[C@@H](C[C@H](O)C1(C)C)[C@]3(C)O)C[C@@]2(C)O (stereo partly drawn)
inactive: locus YAL021C, strain ccr4, hits give low values 0.996 | locus YAL026C, strain drs2, hits give low values 0.984 | locus YAL030W, strain snc1, hits give low values 0.992 | locus YBL061C, strain skt5, hits give low values 1 | locus YBR009C, strain hhf1, hits give low values 0.99 | locus YBR021W, strain FUR4, hits give low values 1.02 | locus YBR023C, strain chs3, hits give low values 0.997 | locus YBR171W, strain sec66, hits give low values 0.979 | locus YBR229C, strain ROT2, hits give low values 0.958 | locus YBR231C, strain swc5, hits give low values 0.997 | locus YBR279W, strain paf1, hits give low values 1 | locus YCL011C, strain gbp2, hits give low values 0.985 | locus YCL016C, strain dcc1, hits give low values 0.987 | locus YCL029C, strain bik1, hits give low values 0.974 | locus YCL061C, strain MRC1, hits give low values 0.995 | locus YCL069W, strain vba3, hits give low values 0.989 | locus YCR088W, strain abp1, hits give low values 0.988 | locus YDL005C, strain med2, hits give low values 0.976 | locus YDL035C, strain GPR1, hits give low values 0.998 | locus YDL040C, strain nat1, hits give low values 0.986 | locus YDL074C, strain BRE1, hits give low values 1.07 | locus YDL101C, strain DUN1, hits give low values 0.988 | locus YDL134C, strain PPH21, hits give low values 1.05 | locus YDL185W, strain tfp1, hits give low values 0.992 | locus YDL192W, strain arf1, hits give low values 0.992 | locus YDR001C, strain nth1, hits give low values 0.996 | locus YDR069C, strain doa4, hits give low values 0.999 | locus YDR101C, strain arx1, hits give low values 0.976 | locus YDR137W, strain rgp1, hits give low values 0.922 | locus YDR159W, strain sac3, hits give low values 0.995 | locus YDR162C, strain NBP2, hits give low values 1.01 | locus YDR195W, strain ref2 0.962 | locus YDR297W, strain sur2, hits give low values 0.989 | locus YDR318W, strain mcm21, hits give low values 0.991 | locus YDR334W, strain swr1, hits give low values 0.957 | locus YDR335W, strain msn5, hits give low values 0.999 | locus YDR388W, hits give low values 0.996 | locus YDR392W, strain spt3, hits give low values 0.993 | locus YDR502C, strain sam2, hits give low values 1 | locus YEL003W, strain gim4, hits give low values 0.988 | locus YEL037C, strain rad23, hits give low values 0.997 | locus YEL061C, strain CIN8 (second series), hits give low values 0.99 | locus YER015W, strain faa2, hits give low values 0.997 | locus YER016W, strain bim1, hits give low values 0.985 | locus YER110C, hits give low values 0.96 | locus YER111C, strain swi4, hits give low values 0.998 | locus YER155C, strain BEM2 (second series), hits give low values 0.977 | locus YER155C, strain BEM2, hits give low values 0.997 | locus YER167W, strain BCK2, hits give low values 0.998 | locus YFR010W, strain ubp6, hits give low values 0.977 | locus YGL078C, strain dbp3, hits give low values 1 | locus YGL086W, strain mad1, hits give low values 1 | locus YGL167C, strain pmr1, hits give low values 0.998 | locus YGL173C, strain kem1, hits give low values 0.987 | locus YGL227W, strain vid30, hits give low values 0.998 | locus YGL240W, strain doc1, hits give low values 0.991 | locus YGL248W, strain PDE1, hits give low values 1.02 | locus YGL253W, strain hxk2, hits give low values 0.996 | locus YGR078C, strain PAC10, hits give low values 1.01 | locus YGR135W, strain pre9, hits give low values 1.05 | locus YGR252W, strain gcn5, hits give low values 1.08 | locus YHR013C, strain ard1, hits give low values 0.984 | locus YHR027C, strain rpn1, hits give low values 0.989 | locus YHR030C, strain SLT2, hits give low values 1 and 0.972 | locus YHR079C, strain IRE1 (second series), hits give low values 0.983 | locus YHR079C, strain IRE1, hits give low values 0.959 | locus YHR094C, strain hxt1, hits give low values 0.991 | locus YHR129C, strain ARP1, hits give low values 1.01 | locus YHR142W, strain chs7, hits give low values 0.997 | locus YHR200W, strain rpn10, hits give low values 0.995 | locus YIL066C, strain RNR3, hits give low values 1 | locus YIL073C, strain SPO22, hits give low values 1.08 | locus YIL125W, strain kgd1, hits give low values 0.971 | locus YIR030C, strain dcg1, hits give low values 0.993 | locus YJL092W, strain hpr5, hits give low values 0.985 | locus YJL095W, strain BCK1 (second series), hits give low values 0.996 | locus YJL095W, strain BCK1, hits give low values 1.06 and 0.981 | locus YJL115W, strain asf1, hits give low values 0.969 | locus YJL129C, strain trk1, hits give low values 0.992 | locus YJL134W, strain LCB3, hits give low values 0.99 | locus YJL154C, strain vps35, hits give low values 0.983 | locus YJL164C, strain tpk1, hits give low values 0.995 | locus YJL166W, strain qcr8, hits give low values 0.999 | locus YJL168C, strain set2, hits give low values 0.995 | locus YJL187C, strain SWE1 (second series), hits give low values 0.995 | locus YJL187C, strain SWE1, hits give low values 0.994 | locus YJR066W, strain TOR1, hits give low values 0.961 | locus YKL009W, strain mrt4, hits give low values 0.992 | locus YKL068W, hits give low values 0.988 | locus YKL085W, strain MDH1 (second series), hits give low values 0.999 | locus YKL085W, strain MDH1, hits give low values 0.999 | locus YKL160W, strain elf1, hits give low values 0.998 | locus YKL190W, strain CNB1, hits give low values 1.01 | locus YKR001C, strain vps1, hits give low values 0.997 | locus YKR026C, strain gcn3, hits give low values 0.987 | locus YKR091W, strain srl3, hits give low values 1 | locus YLL001W, strain dnm1, hits give low values 0.991 | locus YLL026W, hits give low values 0.993 | locus YLL041C, strain sdh2, hits give low values 0.989 | locus YLR027C, strain aat2, hits give low values 0.985 | locus YLR039C, strain RIC1, hits give low values 1.19 | locus YLR058C, strain SHM2, hits give low values 0.993 | locus YLR102C, strain apc9, hits give low values 0.999 | locus YLR113W, strain HOG1, hits give low values 0.987 | locus YLR221C, strain rsa3, hits give low values 0.992 | locus YLR258W, strain gsy2, hits give low values 0.983 | locus YLR262C, strain YPT6 (second series), hits give low values 1 | locus YLR268W, strain sec22, hits give low values 0.987 | locus YLR320W, strain mms22, hits give low values 1.01 | locus YLR342W, strain FKS1 (second series), hits give low values 0.986 | locus YLR342W, strain FKS1, hits give low values 1 | locus YLR357W, strain rsc2, hits give low values 0.995 | locus YLR370C, strain arc18, hits give low values 1 | locus YLR371W, strain rom2, hits give low values 1 | locus YLR384C, strain iki3, hits give low values 0.99 | locus YLR418C, strain cdc73, hits give low values 1.01 | locus YML016C, strain PPZ1, hits give low values 0.99 | locus YML032C, strain rad52, hits give low values 0.99 | locus YML120C, strain ndi1, hits give low values 0.994 | locus YML124C, strain tub3, hits give low values 1 | locus YMR058W, strain fet3, hits give low values 0.984 | locus YMR078C, strain ctf18, hits give low values 0.99 | locus YMR125W, strain sto1, hits give low values 0.981 | locus YMR129W, hits give low values 0.993 | locus YMR205C, strain PFK2, hits give low values 1.01 | locus YMR223W, strain ubp8, hits give low values 1.01 | locus YMR231W, strain pep5, hits give low values 0.993 | locus YMR263W, strain SAP30, hits give low values 0.991 | locus YMR307W, strain GAS1, hits give low values 1.16 | locus YNL067W, strain RPL9B, hits give low values 1.01 | locus YNL071W, strain lat1, hits give low values 0.981 | locus YNL153C, strain GIM3, hits give low values 0.994 | locus YNL183C, strain NPR1, hits give low values 0.952 | locus YNL209W, strain ssb2, hits give low values 0.987 | locus YNL233W, strain BNI4, hits give low values 1.05 | locus YNL248C, strain rpa49, hits give low values 0.98 | locus YNL250W, strain rad50, hits give low values 0.974 | locus YNL271C, strain bni1, hits give low values 1 | locus YNL298W, strain CLA4, hits give low values 0.992 | locus YNL307C, strain MCK1, hits give low values 0.99 | locus YNL322C, strain KRE1 (second series), hits give low values 0.99 | locus YNL322C, strain KRE1, hits give low values 0.992 | locus YNR049C, strain mso1, hits give low values 0.996 | locus YNR052C, strain pop2, hits give low values 1.01 | locus YOL006C, strain TOP1, hits give low values 1.16 | locus YOL012C, strain htz1 1.28 | locus YOL147C, strain pex11, hits give low values 1 | locus YOR001W, strain rrp6, hits give low values 0.987 | locus YOR061W, strain CKA2, hits give low values 0.985 | locus YOR069W, strain VPS5, hits give low values 1.01 | locus YOR070C, strain gyp1, hits give low values 0.985 | locus YOR080W, strain dia2, hits give low values 0.997 | locus YOR083W, strain WHI5, hits give low values 1 | locus YOR106W, strain vam3, hits give low values 0.985 | locus YOR136W, strain idh2, hits give low values 0.995 | locus YOR144C, strain elg1, hits give low values 0.994 | locus YOR184W, strain ser1, hits give low values 0.992 | locus YOR231W, strain MKK1, hits give low values 0.963 | locus YOR265W, strain rbl2, hits give low values 0.994 | locus YOR270C, strain vph1, hits give low values 0.984 | locus YOR290C, strain snf2, hits give low values 1 | locus YOR316C, strain cot1, hits give low values 0.987 | locus YPL051W, strain arl3, hits give low values 1.01 | locus YPL078C, strain atp4, hits give low values 0.996 | locus YPL106C, strain sse1, hits give low values 0.98 | locus YPL240C, strain hsp82, hits give low values 0.98 | locus YPL241C, strain CIN2, hits give low values 1.01 | locus YPL256C, strain CLN2, hits give low values 0.995 | locus YPR119W, strain clb2, hits give low values 0.992 | locus YPR141C, strain kar3, hits give low values 0.979 | locus YPR163C, strain tif3, hits give low values 1.01 | locus YPR167C, strain met16, hits give low values 1 | strain wtn01, hits give low values 0.985
